Compound activity (PubChem)
AmpC inh detg – qHTS Inhibitors of AmpC Beta-Lactamase (assay with detergent); 0.041% of 370,000 active; Potency, µM (titrated, usually from 114 µM), usual class: inhibitors; AmpC hydrolysis of nitrocefin, absorbance 480 nm, 0.01% Triton; also: nearly all actives have a fitted effect of over 25% in size
Target sequence (P00811 whole entry, looked up): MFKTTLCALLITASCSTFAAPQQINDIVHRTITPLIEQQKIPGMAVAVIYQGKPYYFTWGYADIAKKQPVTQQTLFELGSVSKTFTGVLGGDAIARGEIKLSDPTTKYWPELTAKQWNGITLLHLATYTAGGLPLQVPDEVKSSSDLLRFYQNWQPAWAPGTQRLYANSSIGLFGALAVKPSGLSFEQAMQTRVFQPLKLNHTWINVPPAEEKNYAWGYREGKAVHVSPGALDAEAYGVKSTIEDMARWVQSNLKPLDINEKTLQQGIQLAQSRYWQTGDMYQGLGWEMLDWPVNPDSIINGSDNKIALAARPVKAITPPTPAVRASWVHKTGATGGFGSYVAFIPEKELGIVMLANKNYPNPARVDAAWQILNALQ
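20 mM phosphate pH 7.0 + 0.01% (detergent screen) or 0.0001% Triton X-100; 5.3 nM AmpC reagent; cpd preinc 15 min RT; nitrocefin (800 uM stock) to start; A480 q20 s × 4 min; Activity was normalised to no-enzyme and no-compound control wells.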
Sm TGR inh – qHTS Assay for the Inhibitors of Schistosoma Mansoni Peroxiredoxins; Schistosoma mansoni thioredoxin glutathione reductase (TGR), Q962Y6; purified TGR, DTNB reduction, TNB absorbance 405 nm; Potency, µM (titrated, usually from 114 µM), actives largely listed as inhibitors; 3% of 360,000 active; AID 485364, 2010; also: nearly all actives have a fitted effect of over 60% in size
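Kinetic colorimetric format: TGR-catalysed, NADPH-driven DTNB reduction monitored via TNB absorbance. Enzyme dispensed at 20 nM; compound exposure 15 min at room temperature before reaction start.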
RE007 growth inh – qHTS Assay for Inhibitors of the HIV-1 protein Vpr; S. pombe RE007 Vpr strain, BacTiter-Glo ATP luminescence, 24 h; Potency, µM (series often up to 92.2 µM), hits mostly inhibitors; 0.21% of 360,000 active; active = well fitted falling curve with a large enough effect; inconclusive = small, poorly fitted or top-dose-only effect; inactive = no such curve, though single readings can be large or run the other way; also: nearly all actives have a fitted effect of over 50% in size
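Fission yeast RE007 carrying one integrated HIV-1 vpr copy, seeded at OD 0.01 in PMG+AL medium with 23 nL pinned compound. Grown 24 h at 30 degrees; viability read by BacTiter-Glo luminescence after 5 min.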
FBPA Giardia inh – qHTS Assay for Inhibitors of Fructose-1,6-bisphosphate Aldolase from Giardia Lamblia | A8B2U2 | purified Giardia FBPA | 0.71% of 290,000 active | AID 2451, 2010 | Potency, µM (titrated, usually from 59.6 µM), hits mostly inhibitors; also: nearly all actives have a fitted effect of over 55% in size
Target sequence (A8B2U2 whole entry, looked up): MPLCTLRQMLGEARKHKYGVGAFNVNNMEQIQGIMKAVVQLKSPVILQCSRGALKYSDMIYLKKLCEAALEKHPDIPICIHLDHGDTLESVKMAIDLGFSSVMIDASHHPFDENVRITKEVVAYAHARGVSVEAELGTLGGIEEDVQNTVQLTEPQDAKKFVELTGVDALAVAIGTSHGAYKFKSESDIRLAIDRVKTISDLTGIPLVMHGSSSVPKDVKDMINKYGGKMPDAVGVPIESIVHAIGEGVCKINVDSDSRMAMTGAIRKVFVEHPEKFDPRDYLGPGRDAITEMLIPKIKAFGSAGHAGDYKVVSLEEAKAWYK
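Giardia FBPA (40 nM reagent) was preincubated 10 min at RT with compound (up to 57.5 uM final), then substrate plus GAPDH/TPI/NAD/arsenate coupling system with diaphorase/resazurin was added; resorufin fluorescence (525/598 nm) was read after 20 min.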
AmpC inh no detg – qHTS Inhibitors of AmpC Beta-Lactamase (assay without detergent). AID 485341, 2010. Potency, µM (doses to about 57.1 µM), most hits filed as inhibitors. 0.52% of 330,000 active. AmpC nitrocefin hydrolysis, absorbance 480 nm, 0.0001% Triton. P00811; also: nearly all actives have a fitted effect of over 20% in size
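AmpC (5.3 nM in the dispensed reagent) in 20 mM phosphate pH 7.0 with 0.01% (detergent screen) or 0.0001% Triton X-100 was preincubated with compounds for 15 min at room temperature. Nitrocefin was then added from an 800 uM solution, and hydrolysis was followed at 480 nm.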
Numbers stand for hits. In the library only some 3.4% were active in any assay of this set; here they are far more common. Unless noted, calls follow the shape of the dose curve; as a rule, active = well fitted curve in the direction sought with a large enough effect; inconclusive = small, poorly fitted or top-dose-only effect, or another doubt; inactive = no such curve, though single readings can be large; an effect the other way counts as inactive or inconclusive.

Screening O=C(CSc1ccc2ccccc2c1)N1CCN(c2ccc(O)cc2)CC1 returned AmpC inh detg inactive, Sm TGR inh 50.1µM, RE007 growth inh inactive, FBPA Giardia inh inactive and AmpC inh no detg inactive.
COC(=O)CSC1=NS(=O)(=O)c2ccccc21 was read as AmpC inh detg inactive, Sm TGR inh 2.51µM, RE007 growth inh inactive, FBPA Giardia inh inactive and AmpC inh no detg inactive.
For COc1ccc(CNc2nc(-c3ccc(N(C)C)cc3)nc3ccccc23)c(OC)c1 the results were FBPA Giardia inh 18µM.
`O=[N+]([O-])c1cc(Cl)c(O)c2ncccc12` gave AmpC inh detg inactive, Sm TGR inh 11.2µM, RE007 growth inh inconclusive, FBPA Giardia inh inconclusive and AmpC inh no detg inactive.
For CCCCCCCNC(=O)C1(CC2CC(c3cccc(Br)c3)=NO2)CCNCC1 (centres undefined) the results were AmpC inh detg inconclusive, Sm TGR inh 25µM, RE007 growth inh inactive, FBPA Giardia inh inactive and AmpC inh no detg inactive.
For CCCCn1c(SCC(=O)NCc2ccco2)nc2ccccc2c1=O the results were AmpC inh detg inconclusive, Sm TGR inh inactive, RE007 growth inh inactive, FBPA Giardia inh inactive and AmpC inh no detg inactive.
For O=C1NC[C@@H](Cc2cccc3ccccc23)N(CC2(c3ccccc3)CC2)C1=O the results were AmpC inh detg inactive, Sm TGR inh inactive, RE007 growth inh inactive, FBPA Giardia inh inactive and AmpC inh no detg inactive.
For Cc1ccc(Cn2ccsc2=NC(=O)CCl)cc1 the results were AmpC inh detg inactive, Sm TGR inh 14µM, RE007 growth inh inactive, FBPA Giardia inh inactive and AmpC inh no detg inactive.
For CC(=O)c1csc(-c2cccc(-c3nc4ccc(Cl)cn4c3NC3CCCCC3)c2)c1 the results were AmpC inh detg inactive, Sm TGR inh inactive, RE007 growth inh inactive and AmpC inh no detg inactive.
`COc1ccc(NC(=S)Nc2cccc3cnccc23)cc1` gave AmpC inh detg inactive, Sm TGR inh 56µM, RE007 growth inh inactive, FBPA Giardia inh inconclusive and AmpC inh no detg inactive.
Screening COc1cccc(CN(Cc2ccco2)C(c2ccc(F)cc2)c2nnnn2C(C)(C)C)c1 (centres undefined) returned AmpC inh detg inactive, Sm TGR inh 50.1µM, RE007 growth inh inactive, FBPA Giardia inh inactive and AmpC inh no detg inactive.
Screening CC(OC(=O)c1cc(O)c2ccccc2c1O)C(=O)Nc1ccc(C(N)=O)cc1 (centres undefined) returned AmpC inh detg inconclusive, Sm TGR inh 22µM, RE007 growth inh inconclusive and AmpC inh no detg inactive.
COC(=O)CN(c1ccc2c(c1)OCO2)S(=O)(=O)c1c(C)[nH]c(=O)[nH]c1=O was read as AmpC inh detg inconclusive, Sm TGR inh inactive, RE007 growth inh inactive, FBPA Giardia inh inactive and AmpC inh no detg inactive.
CCOC(=O)CSC1=NC(=O)/C(=C\c2ccc(Cl)cc2)S1 was read as AmpC inh detg inactive, Sm TGR inh 3.5µM, RE007 growth inh inconclusive, FBPA Giardia inh inactive and AmpC inh no detg inactive.
Screening CC(=O)NNC(=S)Nc1cc(S(=O)(=O)N(C)C)ccc1C returned AmpC inh detg inactive, Sm TGR inh inactive, RE007 growth inh inactive, FBPA Giardia inh inactive and AmpC inh no detg inactive.
For Cc1ccc(C(=O)Nc2nnc(S(=O)(=O)N(C)Cc3ccco3)s2)cc1 the results were AmpC inh detg inactive and Sm TGR inh inactive.
Screening Cn1c(=O)c(=O)n(C)c2cc(N3CCOCC3)c(NS(=O)(=O)c3ccc(F)c(Cl)c3)cc21 returned AmpC inh detg inactive, Sm TGR inh inactive, RE007 growth inh inactive, FBPA Giardia inh inconclusive and AmpC inh no detg inactive.
`CC(=C1C(=O)c2ccccc2C1=O)N1CCN(Cc2ccccc2)CC1` gave AmpC inh detg inconclusive, Sm TGR inh 40µM, RE007 growth inh inactive, FBPA Giardia inh inactive and AmpC inh no detg inactive.
For CCCC(=O)NNC(=O)CCC(=O)Nc1ccccc1Cl the results were AmpC inh detg inactive, Sm TGR inh inactive, RE007 growth inh inactive, FBPA Giardia inh inactive and AmpC inh no detg inactive.
[O-]/[N+](=C/c1ccccc1)c1ccccc1 was read as AmpC inh detg inactive, Sm TGR inh inactive, RE007 growth inh inactive and AmpC inh no detg inactive.
For CC(=O)Nc1ccc(Nc2ccc(N3C(=O)CCCC3=O)cc2[N+](=O)[O-])cc1 the results were AmpC inh detg inactive, Sm TGR inh inactive, RE007 growth inh inactive, FBPA Giardia inh inactive and AmpC inh no detg inactive.
For Cc1c(O)nc(SCC(=O)Nc2ccc3c4c(cccc24)CC3)n(-c2ccccc2)c1=O the results were AmpC inh detg inactive, Sm TGR inh inactive, RE007 growth inh inactive, FBPA Giardia inh inactive and AmpC inh no detg 35.5µM.
O=C(CCS(=O)(=O)c1cccc2nonc12)Nc1c(F)cccc1F was read as AmpC inh detg inconclusive and Sm TGR inh 11µM.
Screening O=C(CN1C(=O)S/C(=C\c2ccc(-c3cc(C(=O)O)ccc3Cl)o2)C1=O)Nc1ccc2c(c1)OCO2 returned AmpC inh detg 79.4µM, Sm TGR inh inactive and AmpC inh no detg inactive.
For N#CC1=C(N)Oc2c(ccc3ccccc23)C1c1cccs1 (centres undefined) the results were AmpC inh detg inactive, Sm TGR inh 35.5µM, RE007 growth inh inactive, FBPA Giardia inh inconclusive and AmpC inh no detg inactive.
`CC(C)NC(=O)CN1CCN(C(=O)CCl)CC1` gave AmpC inh detg inactive, Sm TGR inh inconclusive, RE007 growth inh inactive, FBPA Giardia inh inactive and AmpC inh no detg inactive.
For CS(=O)(=O)N1N=C(c2cccs2)CC1c1ccccc1O (centres undefined) the results were AmpC inh detg inactive, Sm TGR inh inactive, RE007 growth inh inactive, FBPA Giardia inh inactive and AmpC inh no detg inactive.
C/C(=N\Nc1nc(N)cc(Cl)n1)c1cccc([N+](=O)[O-])c1 was read as AmpC inh detg inactive, Sm TGR inh inactive, RE007 growth inh inactive, FBPA Giardia inh inactive and AmpC inh no detg inactive.
Screening COc1ccc(CCN(Cc2nc3ccccc3c(=O)[nH]2)C(=O)c2ccco2)cc1OC returned AmpC inh detg inconclusive, Sm TGR inh inactive, RE007 growth inh inactive, FBPA Giardia inh inactive and AmpC inh no detg inactive.
CCOC(=O)CC(=O)CSc1ccc2nnc(-c3ccccc3)n2n1 was read as AmpC inh detg inactive, Sm TGR inh inactive, RE007 growth inh inactive, FBPA Giardia inh inactive and AmpC inh no detg 0.16µM.
